In PMC5540273 (PLoS ONE, 2017):

Assays:
Conditions in all cases: concentration: 1 μM, replicates: in singlicate; n = 1
[1] = system: PDPK1
[2] = system: PFTAIRE2
[3] = system: T1, PFTK1
T1 construct: gene CDK14

[4] = system: PHKG1
[5] = system: PHKG2
[6] = system: PIK3C2B
[7] = system: PIK3C2G
[8] = system: PIK3CA
[9] = system: PIK3CB
[10] = system: PIK3CD
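Further: KINOMEscan kinase panel screen.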

Compound | %Inh [1] [%] | %Inh [2] [%] | %Inh [3] [%] | %Inh [4] [%] | %Inh [5] [%] | %Inh [6] [%] | %Inh [7] [%] | %Inh [8] [%] | %Inh [9] [%] | %Inh [10] [%]
O=C(Nc1n[nH]c2cc(-c3ccccc3F)ccc12)C1CC1 [SB-733371] | 0 | 12 | 0 | 0 | 0 | 2 | 3 | 0 | 18 | 0
Cc1cc(Nc2nc(-c3cccc(C)n3)nc3ccccc23)ccn1 [GW872411] | 0 | 0 | 10 | 0 | 0 | 0 | 0 | 0 | 0 | 0
COc1cc2ncn(-c3cc(OCc4ccc(S(C)(=O)=O)cc4)c(C(N)=O)s3)c2cc1OC [GW869979] | 0 | 0 | 0 | 10 | 0 | 0 | 29 | 0 | 30 | 16
COC(=O)c1c(-c2ccccc2)c2cc(C)ccc2c(=O)n1Cc1ccccc1 | 0 | 0 | 2 | 0 | 15 | 0 | 0 | 0 | 0 | 0
CN(C)c1cc(-c2ccc3c(N)n[nH]c3c2)nc(N)n1 [GSK2219329] |  | 0 | 11 | 0 | 0 | 0 | 0 | 0 | 0 | 0
COc1cc(Nc2ccnc3ccc(C(F)(F)F)cc23)cc(OC)c1OC [GW577382] | 32 | 8 | 0 | 3 | 0 | 0 | 0 | 0 | 0 | 0
Fc1cccc(CSc2nnc(-c3ccc4c(c3)CCO4)o2)c1 | 0 | 10 | 0 | 1 | 0 | 1 | 17 | 10 | 14 | 0
CCC(=O)c1c(-c2ccccc2)c2cc(Cl)ccc2c(=O)n1Cc1ccc(C(=O)O)cc1 | 0 | 0 | 0 | 0 | 0 | 0 | 0 | 0 | 3 | 0
COc1ccc(Nc2nccc(N3CCC(NS(=O)(=O)c4ccc(NC(C)=O)cc4)C3)n2)cc1 (stereo not shown) [GSK1379729] | 9 | 17 | 20 | 18 | 0 | 7 | 6 | 4 | 0 | 27
O=C(NCc1cccs1)c1cc(C(=O)c2c(Cl)cccc2Cl)c[nH]1 [GW823670] | 0 | 0 | 55 | 2 | 0 | 0 | 0 | 0 | 0 | 0
COc1cc(Nc2nccc(N3CCC(NC(=O)C4COc5ccccc5O4)C3)n2)cc(OC)c1OC (stereo not shown) [GSK1379761] | 2 | 2 | 26 | 12 | 18 | 10 | 0 | 0 | 0 | 42
COc1ccc(-c2cc3c(C)nc(N)nc3n([C@H]3CC[C@H](O)CC3)c2=O)cn1 | 0 | 0 | 0 | 9 | 1 | 99.6 | 98.8 | 99.7 | 100 | 94.1
COC(=O)c1c(-c2ccccc2)c2cc(Br)ccc2c(=O)n1Cc1ccc(NC(=O)CCC(=O)O)cc1 | 0 | 17 | 0 | 0 | 0 | 0 | 1 | 0 | 24 | 0
COc1ccc(-n2cnc3c(N)ncnc32)cc1 [SKF-97236] | 12 | 20 | 17 | 0 | 0 | 0 | 27 | 2 | 9 | 0
Nc1nc(-c2ccccc2F)c(-c2ccnc3ccccc23)s1 [GW560459] | 0 | 12 | 5 | 7 | 0 | 0 | 0 | 0 | 0 | 12
CCS(=O)c1ccc(-c2coc3ccc(-c4nnc(C)o4)cc23)cc1 (stereo not shown) | 0 | 0 | 9 | 0 | 0 | 0 | 15 | 0 | 32 | 12
O=C(Nc1n[nH]c2nc(-c3ccccc3)c(Cl)cc12)C1CC1 [SB-734909] | 0 | 0 | 6 | 0 | 7 | 35 | 10 | 12 | 13 | 17
CCC(=O)c1c(-c2ccccc2)c2cc(Cl)ccc2c(=O)n1Cc1cc(S(C)(=O)=O)n(CC(N)=O)n1 | 31 | 0 | 11 | 0 | 0 | 0 | 0 | 0 | 0 | 0
Nc1nc(N)c2nc(-c3ccccc3)[nH]c2n1 [SKF-12778] | 14 | 6 | 9 | 0 | 0 | 0 | 68 | 6 | 0 | 21
COc1cc(Nc2nccc(N3CCC(NC(=O)C(C)c4ccc(Cl)cc4)C3)n2)cc(OC)c1OC (stereo not shown) [GSK1379757] | 0 | 11 | 6 | 0 | 0 | 10 | 0 | 6 | 0 | 0
COc1ccc(-c2cc3c(C)nc(N)nc3n([C@H]3CC[C@H](OCCO)CC3)c2=O)cn1 | 0 | 0 | 0 | 7 | 0 | 98.1 | 98.1 | 100 | 100 | 96.6

Compound | %Inh [1] [%] | %Inh [2] [%] | %Inh [3] [%] | %Inh [4] [%] | %Inh [5] [%] | %Inh [6] [%] | %Inh [7] [%] | %Inh [8] [%] | %Inh [9] [%] | %Inh [10] [%]
CCCC(=O)Nc1n[nH]c2ncc(-c3cccc4ccccc34)cc12 [SB-642057] | 0 | 23 | 39 | 0 | 2 | 7 | 0 | 13 | 0 | 0
O=C(Nc1n[nH]c2nc(-c3ccccc3)c(Br)cc12)C1CC1 [SB-708998] | 20 | 1 | 7 | 0 | 0 | 0 | 9 | 0 | 0 | 3
Cn1c(=O)c(F)c(Nc2ccc(I)cc2F)c2c(=O)n(OC[C@H](O)CO)cnc21 | 21 | 2 | 0 | 23 | 0 | 0 | 0 | 0 | 0 | 0
COc1cccc(C2=C(Nc3cccc(C(=O)O)c3)C(=O)NC2=O)c1 [SB-390770] | 0 | 13 | 0 | 0 | 1 | 0 | 22 | 8 | 0 | 32
Cl.NS(=O)(=O)c1cccc(Nc2cc(-c3ccc(F)cc3)n[nH]2)c1 [GW824645] | 0 | 24 | 9 | 0 | 0 | 0 | 0 | 11 | 0 | 0
O=C1NC(=O)C(c2ccccc2)=C1Nc1cccc(O)c1 [SB-390534] | 0 | 10 | 0 | 0 | 0 | 2 | 4 | 0 | 0 | 0
COc1cc2ncn(-c3cc(OCc4ccncc4Br)c(C(N)=O)s3)c2cc1OC [GW854278] | 0 | 0 | 0 | 8 | 1 | 54 | 12 | 0 | 0 | 5
CC(C)(C)c1ccc(C(=O)Nc2cn3cc(-c4ccccc4)ccc3n2)cc1 | 0 | 0 | 0 | 4 | 2 | 0 | 0 | 0 | 14 | 0
Cc1c(Cn2c(C)nn3c(=O)cc(N4CCO[C@H](C)C4)nc23)cccc1C(F)(F)F [GSK2373690] | 0 | 10 | 11 | 3 | 0 | 0 | 0 | 0 | 96.7 | 65
Cc1ccc(-c2ccc3c(ccc4sc5c(c43)NC[C@@H](C)N=C5N(C)C)n2)cn1 | 0 | 0 | 0 | 0 | 0 | 0 | 0 | 0 | 55 | 15
COC(=O)c1c(-c2ccccc2)c2cc(Br)ccc2c(=O)n1Cc1ccc(S(C)(=O)=O)cc1 | 0 | 7 | 0 | 24 | 13 | 7 | 11 | 7 | 28 | 0
CCn1c(-c2nonc2N)nc2ccccc21 [SB-693162/GW549034] | 0 | 0 | 17 | 21 | 16 | 0 | 0 | 0 | 62 | 0
COc1cc2nccc(Nc3cccc(Oc4ccccc4)c3)c2cc1OC.Cl [GW284543] | 0 | 31 | 2 | 2 | 0 | 39 | 0 | 0 | 0 | 55
Cc1nn2c(=O)cc(N3CCOCC3)nc2n1Cc1cccc(Cl)c1Cl [GSK2342769] | 0 | 0 | 91.7 | 7 | 0 | 89 | 56 | 5 | 89 | 99.6
Cc1nc(N(C)[C@H]2CN(C(=O)CC#N)CC[C@H]2C)c2cc[nH]c2n1 | 0 | 0 | 0 | 0 | 13 | 0 | 10 | 0 | 0 | 12
COc1ccc(-c2coc3ccc(-c4nnc(SCc5cccc(C#N)c5)o4)cc23)cc1 | 2 | 0 | 1 | 0 | 1 | 2 | 5 | 0 | 39 | 0
C[C@@H]1CC[C@H](C(=O)NC2CCCCC2)CN1c1cc(-c2ccc3c(N)n[nH]c3c2)nc(N)n1 [GSK2291363] | 95.3 | 26 | 27 | 0 | 17 | 0 | 0 | 0 | 0 | 0
COc1cc2ncn(-c3cc(OCCCc4ccccc4)c(C(N)=O)s3)c2cc1OC [GSK205189] | 11 | 8 | 34 | 2 | 20 | 8 | 0 | 0 | 0 | 0
CCC(=O)c1c(-c2ccccc2)c2cc(Cl)ccc2c(=O)n1Cc1cc(C(=O)NC2CC2)n(C)n1 | 0 | 0 | 0 | 0 | 0 | 0 | 37 | 0 | 21 | 14
CN1C(=O)C(Nc2ccccc2)=C(c2ccccc2)C1=O [SB-300079] | 0 | 0 | 1 | 11 | 0 | 0 | 16 | 25 | 0 | 0
